Assay outcomes as filed in PubChem.
Pf growth 96h – inhibits malaria parasite growth, 96 h; P. falciparum luciferase reporter growth, 96 h; Potency, µM (series often up to 28.7 µM), without a hit: at the top dose activity change, negative = inhibition, usual class: inhibitors; hit rate 6.9% among 320,000; AID 504834; further: potency means the concentration at half of the fitted maximal effect; on the % scale 0 is the no-effect control and ±100 the full control effect
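P. falciparum expressing integrated firefly luciferase, in erythrocytes at 2% hematocrit, 0.05% parasitemia, incubated with compounds 96 h at 37 C, 5% CO2. Growth inhibition read as loss of luminescence; two-generation exposure targets delayed-death apicoplast inhibitors.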
CHX counter – counter-screen for Shiga toxin inhibitors: cycloheximide protein synthesis inhibition | hit rate 12% among 300,000 | max response, % | cell reporter, cycloheximide protein synthesis inhibition counterscreen; in the data active means max response mostly above about 13%, no sharp cut-off; inactive means mostly below about 14%; further: read at 38.3 µM for the half of the compounds with a filed dose; 0% is about no effect
Shiga inhibitor – blocks Shiga toxin action in Vero cells; hit rate 9.2% among 290,000; Vero cells, Shiga toxin protein synthesis inhibition reporter; inhibition, % at 38.7 µM; in the data active means inhibition mostly above about 28%, no sharp cut-off; inactive means mostly below about 43%; further: 0% is about no effect
HCV inh – HCV inhibition; Huh7.5.1 HCVcc-Cre infection, luciferase reporter, 44 h; Potency, µM (top dose mostly 41.8 µM), for inactives: at the highest dose activity change, negative = inhibition, most hits filed as inhibitors; hit rate 3.4% among 340,000; AID 651820; further: potency means the concentration at half of the fitted maximal effect; on the % scale 0 is the no-effect control and ±100 the full control effect
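After 44 h co-culture of compound, cells and HCVcc-Cre (~0.5 moi), substrate is added for 15 min at room temperature and luciferase measured over 15 sec. Cells were seeded at 1,000/well and pre-cultured 4 h.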
HCMV antiviral – blocks human cytomegalovirus replication. AID 1259415. hit rate 4.5% among 410,000. activity change, negative = inhibition, % at 57.5 µM. HFF cells, HCMV-luciferase reporter, 72 h; active compounds read low; in the data active means activity change below about -60%; inconclusive means no clear call, values can overlap the other calls; inactive means above about -39%; further: on the % scale 0 is the no-effect control and ±100 the full control effect
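Compounds were evaluated in HFFs infected with an HCMV luciferase reporter virus (MOI 1 PFU/cell). Luciferase in lysates collected 72 h post infection served as the replication measure.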
Pf growth 48h – P. falciparum growth inhibition at 48 hours (one generation). P. falciparum luciferase growth in erythrocytes, 48 h. Potency, µM (titrated, usually from 28.7 µM), inactives show top-dose activity change, negative = inhibition, hits mostly inhibitors. hit rate 5.9% among 310,000. AID 504832; further: potency means the concentration at half of the fitted maximal effect; on the % scale 0 is the no-effect control and ±100 the full control effect
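Luciferase-expressing P. falciparum in infected erythrocytes (2% hematocrit, 0.1% parasitemia final) in RPMI 1640/0.5% Albumax were exposed to compound for 48 hours at 37 C, 5% CO2; growth read as luminescence.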
An asterisk follows results filed as active; i = inactive; ? = inconclusive; / = no result shown. Compounds with a hit are over-represented: about 21% of the library has one in this group of screens. Unless noted, the call rests on the fitted dose curve; in most records, active means well fitted inhibition curve with a large enough effect; inconclusive means small, poorly fitted or top-dose-only effect, or another doubt; inactive means no such curve, though single readings can be large or run the other way.

SMILES	Pf growth 96h	CHX counter	Shiga inhibitor	HCV inh	HCMV antiviral	Pf growth 48h
CCOC(=O)c1c(-c2ccc(C)o2)csc1NC(=S)NC(=O)c1ccc(F)cc1	7.4µM*	-1	-17	-3%	20	8.3µM*
CCCCNC(=O)C1(C)CCCCN1C(=O)c1cc(C#N)cs1 (stereo not given)	/	/	/	/	78	/
CCc1cc(C(=O)COc2ccc(F)cc2)c(O)cc1O	-5%	20*	40*	-19%	-23	5%
O=C(CCCN1C(=O)/C(=C/c2ccccc2Cl)SC1=S)NNC(=O)c1ccncc1	?	-4	-9	-20%	?	?
Cc1cccc(C)c1Nc1nnc(SCc2nc3ccccc3s2)s1	0%	50*	69	-23%	5	110%
CN(Cc1cccs1)C(=O)/C=C/c1ccccc1[N+](=O)[O-]	-18%	31	69*	11%	73	-5%
O=C(NCCC1=CCCCC1)c1ccc2c(c1)N(Cc1ccccc1)C(=O)c1ccccc1S2(=O)=O	/	/	/	/	-19	/
COc1ccc(S(=O)(=O)N2c3cc(Cl)ccc3Oc3nc4ccccc4nc32)cc1	32%	17	50*	?	-89*	30%
CCc1ccc(-n2c(=O)c3cccnc3n2CC(=O)NCc2ccccc2)cc1	/	/	/	/	-38	/
CN(C)S(=O)(=O)c1ccc(C(=O)Nc2nnc(-c3cccs3)o2)cc1	?	19*	16	?	?	13µM*
Cc1ccc(C2=NNC(=Nc3ccc(F)cc3)SC2)cc1	?	26*	84*	?	-4	?
Cc1ccc(O)c(-c2cc(C(F)(F)C(F)F)nc(-c3ccccc3)n2)c1	8.3µM*	-2	-9	?	-7	?
Cc1cc(NC(=O)Nc2nc3c(s2)CCCCCC3)ccc1Br	/	/	/	/	-5	/
CCCCCCN1C[C@@H](n2cc(COC(=O)c3ccccc3)nn2)[C@H](O)C[C@@H]1c1ccc(OC)cc1	/	/	/	/	-7	/
CCCCCCCCN1C(=O)[C@H](CC(=O)NCCc2ccccc2OC)C[C@@]2(C(=O)OCC)CCCC=C12	/	/	/	/	22	/
N#CC(C#N)=NNc1ccc(-n2ccc(C(F)(F)F)n2)cc1	?	16*	42	4µM*	-97*	?
Cc1nc2ccc(NC(=O)COc3cccc(F)c3)cc2s1	27%	26*	31	-17%	-4	-22%
O=C(O)CCN1C(=O)c2ccc(NC(=O)C(c3ccccc3)c3ccccc3)cc2C1=O	3%	2	-8	15%	0	-28%
CN1CCN(c2ccc(NC(=O)c3ccc(-c4cccc([N+](=O)[O-])c4)o3)cc2)CC1	0%	12	21	?	46	1.5µM*
O=C(CN1C(=O)COc2ccc(S(=O)(=O)N3CCCC3)cc21)NCCc1ccc(Cl)cc1	/	/	/	/	-73*	/
Cc1cc2c(c(=O)n1Cc1ccco1)C(c1cccnc1)C(C#N)=C(N)O2 (stereo not given)	9.3µM*	1	1	20%	-2	0%
COc1cc(NS(=O)(=O)c2cnc(N)nc2)cc(OC)c1	/	/	/	/	-12	/
O=C(N/N=C1\CCCCc2ccccc21)c1ccccn1	-2%	44*	90*	13%	24	87%
CCN(C[C@H]1N[C@@](C)(C(=O)OC)[C@H]2C(=O)N(Cc3ccccc3)C(=O)[C@@H]12)C(=O)Nc1ccc(OC)cc1	/	/	/	-2%	-12	/
Cn1cc(/C=C2\SC(=S)N(N3CCOCC3)C2=O)c2ccccc21	45%	-1	-16	5%	90	-10%
SMILES	Pf growth 96h	CHX counter	Shiga inhibitor	HCV inh	HCMV antiviral	Pf growth 48h
O=C(/C=C/c1ccc(Cl)cc1Cl)NC(=S)Nc1ccccn1	-11%	38*	86*	-4%	104	155%
COc1ccc(OC(=O)c2cnc3n(c2=O)CCS3)cc1	39%	15*	26	8%	1	62%
O=Cc1nccc2ccccc12	/	/	/	28%	41	/
O=C(Nc1cccc([N+](=O)[O-])c1)Nc1cnccn1	?	-3	-1	8%	-33	2%
CCc1sc(NC(=O)CCC(=O)O)nc1-c1cc2ccccc2oc1=O	18%	9	2	7%	-23	0%
COc1ccc(CCNC(=O)c2ccc(Cl)cc2Cl)cc1	/	8	22	-19%	26	5%
COCCNC(=O)CCn1c(=O)c2cc(OC)c(OC)cc2n(CC(=O)Nc2ccccc2OC)c1=O	/	/	/	/	5	/
Oc1ccccc1/C=N/NC(=S)NC1CC2CC1C1C=CCC21 (stereo not given)	1.9µM*	53*	49*	?	-20	3.3µM*
COc1ccc(/C=C/C(=O)NC(=S)Nc2ccc(S(=O)(=O)N=C(N)N)cc2)cc1OC	?	7	-13	13%	-4	39%
COc1ccc(-c2cc(-c3ccc(OC)c(OC)c3)n[nH]2)c(O)c1	?	71*	97*	?	157	/
CCN(CC)c1ccc(NC2CC(=O)N(CCc3ccc(OC)cc3)C2=O)cc1 (stereo not given)	1.9µM*	-2	2	1%	-3	4.7µM*
COc1ccc(C2CC(=O)N(CC(=O)Nc3cccc(C)c3C)c3ccccc3S2)cc1OC (stereo not given)	/	/	/	/	-5	/
Oc1ccccc1-c1nnc(SCCN2CCOCC2)n1Cc1ccccc1	/	1	26	?	-64*	?
COCC(=O)NC1CC2CCC(C1)N2C(=S)Nc1ccccc1C(=O)OC (stereo not given)	36%	1	13	3%	-83*	49%
COc1ccc(/C=N/NC(=O)c2cc(C)oc2C)cc1OCc1ccccc1	-16%	12*	32	?	73	-15%
Cc1cc(C(=O)N/N=C/c2ccc(OCc3ccccc3)cc2)c(C)o1	7%	22*	56	?	-26	?
COCCN1CC(CNC(=O)c2cc(COc3ccccc3SC)on2)CC1=O (stereo not given)	90%	12*	20	5%	8	-13%
CN(C)/C=C1\C(=O)ON=C1c1ccccc1	3%	-3	-16	18%	45	2%
